RmlC RmlD mix = inhibitors of RmlC and RmlD coupled enzymes; inhibition, % at 5.5 µM; RmlC/RmlD coupled enzyme inhibition, 384-well mixture HTS; 110,000 tested, 0.39% active; in the data active means inhibition above about 30%, passing the limit was not always enough
YopH PTP inh = inhibitors of Yersinia enterocolitica YopH tyrosine phosphatase | inhibition, % (test concentration not listed) | AID 898 | 140,000 tested, 0.16% active | fluorescence Ex485/Em525; in the data active means inhibition above about 50%
RmlCD fluor art = counter-screen for RmlC/RmlD inhibitors: fluorescence artifact; calls only; shares compounds with RmlC RmlD mix; 360 tested, 96% active; RmlC/RmlD assay fluorescence artifact counter-screen; call rule not given here;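 further: compound alone with no enzyme and no substrates present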
Starred values were filed as active, the others as inactive; / = no result shown; + = active, no number. Rows were chosen to be rich in hits. Some 0.44% of all compounds tested hit in one or more screens of this group.

SMILES	RmlC RmlD mix	YopH PTP inh	RmlCD fluor art
Cc1cc(C(F)(F)F)c(C#N)c(=O)[nH]1	32*	-36	+
COC(=O)c1ccc(Oc2c(C)oc3c(CN4CCN(C)CC4)c(O)ccc3c2=O)cc1	40*	-35	+
CCOC(=O)c1nn(-c2ccccc2)c2nc(-c3ccc(OC)cc3)c(C#N)c(=O)n12	/	-23	/
COc1ccc2cc3cc(C(=O)Nc4cc(OC)c(OC)c(OC)c4)oc3nc2c1	13	-12	/
Cc1ccc(NC2=C/C(=N/S(=O)(=O)c3cccs3)c3ccccc3C2=O)cc1	/	30	/
COc1ccc(-c2nc(C#N)c(NCCCN3CCOCC3)o2)cc1	/	-26	/
CN(C)c1ccc(-c2nc3ccccn3c2/N=C/c2ccc(Br)cc2)cc1	/	-12	/
O=S(=O)(c1ccccc1)c1nc(-c2cccs2)oc1NCC1CCCO1 (stereo not given)	-16	-39	/
COc1ccc(CN2C(=O)c3ccccc3C(/C=N/OCc3ccc(Cl)cc3)C2=O)cc1 (stereo not given)	-34	-6	/
Nc1ccc2nc(-c3ccc(N)c(Cl)c3)[nH]c2c1	40*	43	+
COc1cccc(NC(=O)COC(=O)CNS(=O)(=O)c2c(F)cccc2F)c1	/	-30	/
COc1ccc2c(c1)O[C@@H](c1cccc(C(F)(F)F)c1)[C@H](OC(=O)NCCc1ccc(OC)c(OC)c1)C2=O	/	-28	/
CCOc1ccc(-c2nnc3ccc(SCC(=O)Nc4nc5ccc(C)cc5s4)nn23)cc1	/	-7	/
Cc1ccc(CN2CCN(/N=C/c3cccs3)CC2)cc1	/	-15	/
Cc1oc2c(CN3CCOCC3)c(O)ccc2c(=O)c1-c1ccccc1	39*	-48	+
COC(=O)Cc1c(C)c2ccc(OCC(C)=O)c(C)c2oc1=O	8	-11	/
CNC(=O)c1ccc(-c2ccc(F)cc2)s1	8	-16	/
N#Cc1c(NC(=O)CSc2nc3ccccc3s2)sc2c1CCCC2	/	9	/
COC(=O)C1=CNC=C(C(=O)OC)C1c1ccc(Cl)cc1	-24	16	/
Cc1nnc(SCC(=O)Nc2ccc(Cl)cn2)s1	/	-17	/
COc1ccc2c(c1)-c1ccccc1S(=O)(=O)N2C(C)=O	131*	-22	+
CCCn1c(-c2cccs2)nc2nc3ccccc3nc21	81*	-10	+
N=c1c(C(=O)NCc2ccc(F)cc2)cc2c(=O)n3ccccc3nc2n1Cc1cccnc1	53*	-18	+
Cc1ccc2nc(NC(=O)c3cccc(-c4cc5ccccc5oc4=O)c3)sc2c1	41*	-11	+
Cc1ccc(NC2=C(Cl)C(=O)c3ccccc3C2=O)cc1	/	3	/
SMILES	RmlC RmlD mix	YopH PTP inh	RmlCD fluor art
N#Cc1c(N)n(CCNC(=O)c2ccccc2)c2nc3ccccc3nc12	/	-27	/
Cc1cccn2c(=O)c3cc(C(=O)NCCCn4ccnc4)n(C)c3nc12	/	-29	/
COc1ccccc1NC(=O)c1cc(C(=O)Nc2ccccc2OC)cc(N2C(=O)CCC2=O)c1	/	-27	/
C=CCn1c(=N)c(C(=O)NCCCOC)cc2c(=O)n3ccccc3nc21	66*	0	+
COc1ccc(-c2cc(=NCCC(=O)O)c3cc(C)ccc3o2)cc1	/	/	+
Cc1ccn(C(=O)c2cc3cc(Cl)ccc3oc2=O)n1	1	-27	/
Cc1cc(=O)oc2c(CN3CCCCC3)c(O)c(Cl)cc12	94*	15	+
COC(=O)c1sc2nc(N)c(C#N)cc2c1N	/	-24	/
CN(C)Cc1c(O)ccc2c3c(c(=O)oc12)CCCCC3	117*	-30	+
CC(C)OCCCn1c(=NC(=O)c2ccncc2)c(C#N)cc2c(=O)n3ccccc3nc21	115*	-49	+
O=C(c1ccc2c(=O)n(C3CCCC3)c(=S)[nH]c2c1)N1CCc2ccccc21	4	-58	/
O=C1C(O)=C(O)C(=O)c2ccccc21	6	/	/
CCCCCCCCNC(=O)CCNC(=O)c1ccc(C(C)(C)C)cc1	-14	5	/
CCN(CC)c1nc(N)c2c(N)nc3c(c2c1C#N)CC(c1ccccc1)O3 (stereo not given)	-95	-12	/
Nc1c(C(=O)NCCN2CCOCC2)c2nc3ccccc3nc2n1Cc1ccco1	37*	-3	+
Cc1cccc(N/N=C/c2ccccc2O)c1	/	-2	/
COCCCn1c2nc3ccccc3nc2c2c(=O)n(Cc3ccc(Cl)cc3)cnc21	21	-8	/
Cc1ccc(NC(=O)c2snc3ccc(Cl)cc23)cc1C	/	-28	/
Cc1ccc(NC(=O)c2ccccc2NS(=O)(=O)c2ccc(F)cc2)cc1S(=O)(=O)N1CCCCC1	/	-14	/
Cc1ccc(-c2cc(=O)[nH]c3ccccc23)cc1	15	-43	/
O=c1oc2c(CN3CCOCC3)c(O)ccc2c2ccccc12	/	11	/
O=C(CCCCCn1c(=O)[nH]c2ccsc2c1=O)NCc1ccc2c(c1)OCO2	0	-18	/
COC(=O)Cc1c(C)c2ccc(OCC(=O)N(C)C)cc2oc1=O	31*	-26	+
O=C(O)Cn1cc(F)c(=O)[nH]c1=O	-14	/	/

Screening data (PubChem BioAssay)
